Laboratory results as given in PubChem BioAssay (EPA / NIEHS).
Activity calls are given as the source filed them. Rule for the calls: active = hit-call score of the fitted dose curve at least 0.9, where 1 is the maximum; inactive = score below 0.9.

Tests used:
[1] = BSK_CASM3C_SRB: Viability Assessment in the BioMAP Diversity Plus: CASM3C Assay (AID 2283050); conditions: primary human coronary artery smooth muscle cells;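 note: cells exposed to compound for 24 h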
[2] = read-out: Thrombomodulin, THBD (gene 7056); experiment: BSK_CASM3C_Thrombomodulin: BioMAP Diversity Plus: CASM3C Assay for Thrombomodulin Biomarker Activity (AID 2283051); conditions: primary human coronary artery smooth muscle cells; actives raise or lower the signal;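 note: thrombomodulin protein level measured by ELISA 24 h after dosing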
[3] = read-out: Tissue Factor, F3 (gene 2152); experiment: BSK_CASM3C_TissueFactor: BioMAP Diversity Plus: CASM3C Assay for Tissue Factor Biomarker Activity (AID 2283052); conditions: primary human coronary artery smooth muscle cells; actives raise or lower the signal;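 note: cell surface tissue factor protein level read by ELISA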
[4] = read-out: Interferon-gamma inducible Protein 10 (IP10), CXCL10 (gene 3627); experiment: BSK_hDFCGF_IP10: BioMAP Diversity Plus: hDFCGF Assay for Interferon-gamma inducible Protein 10 (IP10) Biomarker Activity (AID 2283053); conditions: primary human foreskin fibroblasts; actives raise or lower the signal
Outline: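 ELISA quantification of IP-10 after a 24 h chemical exposure of human dermal foreskin fibroblast primary cultures. Both increases and decreases versus DMSO fitted.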

[5] = read-out: Urokinase-type plasminogen activator receptor (uPAR), PLAUR (gene 5329); experiment: BSK_CASM3C_uPAR: BioMAP Diversity Plus: CASM3C Assay for Urokinase-type plasminogen activator receptor (uPAR) Biomarker Activity (AID 2283054); conditions: primary human coronary artery smooth muscle cells; actives raise or lower the signal;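 note: cell-surface uPAR protein level quantified by ELISA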
[6] = read-out: Vascular cell adhesion molecule 1 (VCAM1), VCAM1 (gene 7412); experiment: BSK_CASM3C_VCAM1: BioMAP Diversity Plus: CASM3C Assay for Vascular cell adhesion molecule 1 (VCAM1) Biomarker Activity (AID 2283055); conditions: primary human coronary artery smooth muscle cells; actives raise or lower the signal;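 note: VCAM-1 protein level quantified by ELISA on the cells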
[7] = read-out: Collagen III, COL3A1 (gene 1281); experiment: BSK_hDFCGF_CollagenIII: BioMAP Diversity Plus: hDFCGF Assay for Collagen III Biomarker Activity (AID 2283056); conditions: primary human foreskin fibroblasts; actives raise or lower the signal
Outline: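 Cells: human foreskin fibroblasts, primary. Dosing followed by 24 h incubation, then ELISA for collagen III. Both increases and decreases scored relative to DMSO.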

[8] = read-out: Epidermal growth factor receptor (EGFR), EGFR (gene 1956); experiment: BSK_hDFCGF_EGFR: BioMAP Diversity Plus: hDFCGF Assay for Epidermal growth factor receptor (EGFR) Biomarker Activity (AID 2283057); conditions: primary human foreskin fibroblasts; actives raise or lower the signal
Outline: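 EGFR levels by ELISA in human dermal fibroblast cultures, 24 h post-treatment, fitted bidirectionally versus DMSO. Parallel wells stained with sulforhodamine B to detect overt cytotoxicity.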

[9] = read-out: Interleukin-8 (IL8), CXCL8 (gene 3576); experiment: BSK_hDFCGF_IL8: BioMAP Diversity Plus: hDFCGF Assay for Interleukin-8 (IL8) Biomarker Activity (AID 2283058); conditions: primary human foreskin fibroblasts; actives raise or lower the signal
Outline: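 IL-8 levels from compound-treated primary human fibroblasts were read by ELISA at 24 h, with DMSO serving as baseline for bidirectional fitting.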

[10] = BSK_hDFCGF_Proliferation: Cell Proliferation Assessment in the BioMAP Diversity Plus: hDFCGF Assay (AID 2283059); conditions: primary human foreskin fibroblasts;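 note: curves fitted for both rise and fall of signal versus DMSO baseline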
Outline: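 This proliferation readout used SRB total-protein staining of human foreskin fibroblasts […], normalized to DMSO with bidirectional curve fitting.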

[11] = read-out: Macrophage colony-stimulating factor (MCSF), CSF1 (gene 1435); experiment: BSK_hDFCGF_MCSF: BioMAP Diversity Plus: hDFCGF Assay for Macrophage colony-stimulating factor (MCSF) Biomarker Activity (AID 2283060); conditions: primary human foreskin fibroblasts; actives raise or lower the signal
Outline: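 M-CSF levels, determined by ELISA, are taken at 24 h after dosing human skin fibroblasts. Responses in either direction are fitted with DMSO serving as the baseline.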

[12] = BSK_hDFCGF_SRB: Viability Assessment in the BioMAP Diversity Plus: hDFCGF Assay (AID 2283061); conditions: primary human foreskin fibroblasts;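 note: cells exposed to compound for 24 h before the read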
Outline: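 Cells were dosed with test chemical, cultured 24 h, fixed with 10% TCA, then stained with 0.1% SRB and read at 560 nm. The fibroblasts were human foreskin primary cells, and DMSO served as baseline.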

[13] = read-out: TIMP metallopeptidase inhibitor 1 (TIMP1), TIMP1 (gene 7076); experiment: BSK_hDFCGF_TIMP1: BioMAP Diversity Plus: hDFCGF Assay for TIMP metallopeptidase inhibitor 1 (TIMP1) Biomarker Activity (AID 2283062); conditions: primary human foreskin fibroblasts; actives raise or lower the signal
Outline: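 Fibroblasts from human foreskin are treated with test chemical and harvested at 24 h. TIMP-1 is quantified by ELISA, and gain or loss of signal is scored against DMSO.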

[14] = read-out: Monokine induced gamma interferon (MIG), CXCL9 (gene 4283); experiment: BSK_hDFCGF_MIG: BioMAP Diversity Plus: hDFCGF Assay for Monokine induced gamma interferon (MIG) Biomarker Activity (AID 2283063); conditions: primary human foreskin fibroblasts; actives raise or lower the signal
Outline: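 MIG signal, determined by ELISA, reflects 24 h chemical exposure of human skin primary fibroblasts. DMSO serves as negative control and baseline.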

[15] = read-out: Matrix Metallopeptidase 1 (MMP1), MMP1 (gene 4312); experiment: BSK_hDFCGF_MMP1: BioMAP Diversity Plus: hDFCGF Assay for Matrix Metallopeptidase 1 (MMP1) Biomarker Activity (AID 2283064); conditions: primary human foreskin fibroblasts; actives raise or lower the signal
Outline: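 Human foreskin fibroblasts exposed to chemical for 24 h; MMP1 detected by ELISA, with DMSO as baseline for bidirectional fitting.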

[16] = read-out: Vascular cell adhesion molecule 1 (VCAM1), VCAM1 (gene 7412); experiment: BSK_hDFCGF_VCAM1: BioMAP Diversity Plus: hDFCGF Assay for Vascular cell adhesion molecule 1 (VCAM1) Biomarker Activity (AID 2283065); conditions: primary human foreskin fibroblasts; actives raise or lower the signal;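 for AC50: VCAM-1 protein level quantified by ELISA after 24 h chemical exposure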
Outline: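 Cells are dosed, cultured for 24 h, then VCAM-1 is quantified by ELISA; signal increases and decreases are both fitted relative to DMSO.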

[17] = read-out: Plasminogen activator inhibitor-1 (PAI1), SERPINE1 (gene 5054); experiment: BSK_hDFCGF_PAI1: BioMAP Diversity Plus: hDFCGF Assay for Plasminogen activator inhibitor-1 (PAI1) Biomarker Activity (AID 2283066); conditions: primary human foreskin fibroblasts; actives raise or lower the signal
Outline: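 PAI-1 levels in human dermal foreskin fibroblasts were quantified by ELISA 24 h after dosing, with gain or loss analysed against DMSO. Overt cytotoxicity was checked by sulforhodamine B total-protein staining in parallel cultures.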

[18] = read-out: Intercellular Adhesion Molecule 1 (ICAM1), ICAM1 (gene 3383); experiment: BSK_KF3CT_ICAM1: BioMAP Diversity Plus: KF3CT Assay for Intercellular Adhesion Molecule 1 (ICAM1) Biomarker Activity (AID 2283067); conditions: primary human keratinocytes with fibroblasts; actives raise or lower the signal
Outline: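 Dose the keratinocyte/fibroblast co-culture, wait 24 h, measure ICAM-1 by ELISA, then fit increases or decreases against DMSO. Cytotoxicity is checked in parallel cultures by SRB total-protein staining.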

[19] = read-out: Interferon-gamma inducible Protein 10 (IP10), CXCL10 (gene 3627); experiment: BSK_KF3CT_IP10: BioMAP Diversity Plus: KF3CT Assay for Interferon-gamma inducible Protein 10 (IP10) Biomarker Activity (AID 2283068); conditions: primary human keratinocytes with fibroblasts; actives raise or lower the signal
Outline: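 Signal is secreted/surface IP-10 by ELISA in a human primary skin co-culture of keratinocytes and foreskin fibroblasts, taken 24 h post-dosing; DMSO served as negative control.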

[20] = BSK_KF3CT_SRB: Viability Assessment in the BioMAP Diversity Plus: KF3CT Assay (AID 2283069); conditions: primary human keratinocytes with fibroblasts;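 note: fitted for both signal gain and loss against DMSO baseline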
Outline: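 Overt cytotoxicity is assessed as total protein by sulforhodamine B staining in parallel human skin co-cultures at 24 h after dosing. DMSO serves as negative control and baseline.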

Measured: AC50

ClC(Cl)=C(c1ccc(Cl)cc1)c1ccccc1Cl
active: [1] 28.2 µM | [3] 24 µM | [4] 3.72 µM | [5] 32.6 µM | [6] 20 µM | [7] 2.45 µM | [8] 4.82 µM | [9] 4.15 µM | [10] 0.742 µM | [11] 2.86 µM | [12] 3.51 µM | [13] 3.94 µM | [14] 4.45 µM | [15] 3.83 µM | [16] 2.68 µM | [17] 4.24 µM | [18] 5.72 µM | [19] 3.5 µM | [20] 6.86 µM
inactive: [2]

N#Cc1c(-c2ccc(Cl)cc2)[nH]c(C(F)(F)F)c1Br
active: [1] 0.865 µM | [3] 0.224 µM | [4] 20 µM | [5] 0.773 µM | [6] 30.1 µM | [7] 0.0161 µM | [10] 0.731 µM | [11] 0.0566 µM | [12] 3.97 µM | [13] 6.18 µM | [14] 20 µM | [16] 2.9 µM | [17] 0.39 µM | [19] 8 µM
inactive: [2] | [8] | [9] | [15] | [18] | [20]

Cc1cccc(N)c1
active: [10] 0.148 µM
not listed: [16] | [20]
inactive: all other assays above

NC(=O)C(F)(F)C(F)(F)F
not listed: [20]
inactive: all other assays above

ClC(Cl)c1ccccc1
inactive: all assays above

c1cc2c3c(cccc3c1)CC2
not listed: [16] | [20]
inactive: all other assays above

c1ccc(OP(Oc2ccccc2)Oc2ccccc2)cc1
inactive: all assays above
